CCHF vOTU inh-1 = CCHFV vOTU protease inhibition. Pep-AMC fluorescence. inhibition, % at 11.5 µM. 370,000 compounds, 0.55% hits; also: 0% = vehicle wells with enzyme and 100% = no enzyme wells
BoNT-F LC inh = BoNT F light chain protease inhibition. inhibition, % at 10 µM. Multiplex microsphere protease cleavage assay, flow cytometry. 360,000 compounds, 0.22% hits; in the data active = inhibition above about 35%, passing the limit was not always enough; inconclusive = no clear call, values can overlap the other calls; also: plate controls were buffer without enzyme for full effect and enzyme alone for no effect
Autofluor counter = compound fluorescence in toxin protease inhibitor counterscreen | compound autofluorescence counterscreen, microsphere flow cytometry; hits give high values | fluorescence intensity (test concentration not listed) | 360,000 compounds, 3.1% hits; in the data active = fluorescence intensity above about 16000; inconclusive = no clear call, values can overlap the other calls
BoNT-A LC inh2 = blocks Botulinum neurotoxin A light chain protease; multiplex microsphere protease substrate cleavage, flow cytometry; inhibition, % at 10 µM; 360,000 compounds, 0.17% hits; in the data active = inhibition above about 30%; inconclusive = no clear call, values can overlap the other calls; also: plate controls were buffer without enzyme for full effect and enzyme alone for no effect
SARS 3CLpro inh = SARS-CoV 3CLpro protease inhibition; inhibition, % at 6 µM; P0C6X7; AID 1706; recombinant SARS-CoV 3CLpro, quenched FRET peptide cleavage; 290,000 compounds, 0.14% hits; in the data active = inhibition above about 12%
Anthrax LF prot = blocks Bacillus anthracis lethal factor protease | P15917 | multiplex microsphere protease cleavage assay, LF | inhibition, % at 10 µM | 360,000 compounds, 0.12% hits | AID 588501; in the data active = inhibition above about 30%; inconclusive = no clear call, values can overlap the other calls; also: plate controls were buffer without enzyme for full effect and enzyme alone for no effect
Target sequence (P15917 whole entry, looked up): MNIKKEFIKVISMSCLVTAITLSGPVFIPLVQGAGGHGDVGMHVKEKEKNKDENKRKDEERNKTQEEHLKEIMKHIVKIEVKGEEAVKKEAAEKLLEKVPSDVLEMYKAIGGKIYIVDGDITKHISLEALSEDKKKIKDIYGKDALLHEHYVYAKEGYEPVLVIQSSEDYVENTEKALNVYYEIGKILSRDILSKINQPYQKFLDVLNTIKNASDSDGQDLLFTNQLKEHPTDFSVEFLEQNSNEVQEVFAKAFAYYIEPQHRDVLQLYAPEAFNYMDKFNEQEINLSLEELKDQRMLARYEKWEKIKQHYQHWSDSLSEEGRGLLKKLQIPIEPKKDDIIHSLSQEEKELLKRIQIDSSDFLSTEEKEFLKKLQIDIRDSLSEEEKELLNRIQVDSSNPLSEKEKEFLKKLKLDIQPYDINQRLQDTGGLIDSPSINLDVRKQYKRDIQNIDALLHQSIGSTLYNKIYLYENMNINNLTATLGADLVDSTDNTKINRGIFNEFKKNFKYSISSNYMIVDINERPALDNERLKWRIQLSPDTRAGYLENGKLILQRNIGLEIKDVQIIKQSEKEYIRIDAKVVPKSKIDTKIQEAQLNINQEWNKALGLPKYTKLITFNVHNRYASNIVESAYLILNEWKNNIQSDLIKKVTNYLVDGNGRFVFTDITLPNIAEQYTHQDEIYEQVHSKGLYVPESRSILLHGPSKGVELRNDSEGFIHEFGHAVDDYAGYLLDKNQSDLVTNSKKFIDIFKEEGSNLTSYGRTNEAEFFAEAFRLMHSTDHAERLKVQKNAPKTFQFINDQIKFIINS
CCHF vOTU inh-2 = confirmation of CCHF virus vOTU protease inhibitors. shares compounds with CCHF vOTU inh-1. Recombinant CCHFV vOTU, Pep-AMC fluorescence. inhibition, % at 11.5 µM. AID 686976. 1,900 compounds, 17% hits
An asterisk follows results filed as active; ? = inconclusive; / = no result shown. A selection: hits, their analogues and other compounds. The true share with any hit is near 3.9%. Rule as the data show it, unless noted: active = inhibition above about 30%; inactive = the rest.

SMILES	CCHF vOTU inh-1	BoNT-F LC inh	Autofluor counter	BoNT-A LC inh2	SARS 3CLpro inh	Anthrax LF prot	CCHF vOTU inh-2
Cc1occc1C(=O)N1CCN(S(C)(=O)=O)CC1	-0.3	0.3	10994	0.6	-4.3	-4.4	/
O=C1NC[C@H](Cc2ccc(O)cc2)N(C[C@@H]2CCCN2C[C@H](Cc2ccc(O)cc2)N2C[C@H](Cc3ccccc3)N(CCc3ccccc3)C(=O)C2=O)C1=O	33.9*	0.2	6126	0.6	/	-3.1	-19.3
CCc1nnc(N/N=C/c2cc(C)c(C)cc2C)n1N	74.5*	?	4027	-9.0	-3.0	-11.9	-21.5
CCCN1C(=O)c2[nH]nc(-c3ccccc3)c2C1c1ccc(Br)cc1 (centres undefined)	17.3	/	/	/	/	/	/
COC(=O)C1=C(C)N(Cc2cccc(C(F)(F)F)c2)C(=NCc2ccc(C(F)(F)F)cc2)NC1c1ccc(C(F)(F)F)cc1 (centres undefined)	40.2*	/	/	/	/	/	11.1
CCCCN1CCN(C(=O)C2CCN(S(=O)(=O)c3ccc4[nH]c(=O)oc4c3)CC2)CC1	0.9	/	/	/	/	/	/
C=CCN1C(=O)C2(C(C(=O)OCC)=C(N)Oc3ccccc32)C2=C1CCCC2=O (centres undefined)	-8.6	3.7	9223	0.5	0.5	-10.9	/
Cc1ccccc1Cn1cc(CN2[C@@H](CC(C)C)COc3cccc(F)c3S2(=O)=O)nn1	6.3	/	/	/	/	/	/
COC(=O)C1=C(C)N(Cc2cccc(C(F)(F)F)c2)C(=NCc2ccc(C(F)(F)F)cc2)NC1c1cccc(F)c1 (centres undefined)	38.1*	/	/	/	/	/	3.1
O=C(OC12CCCN(C1)/C(=C/c1ccc(Cl)cc1)C2)c1ccccc1 (centres undefined)	3.5	/	/	/	/	/	/
COc1ccc(-c2cccc(C(=O)Nc3ccc(C)cc3)c2)cc1	31.2*	-0.6	4514	-1.5	1.9	0.3	-3.5
CCc1nnc(N/N=C/c2c(C)[nH]c3ccccc23)n1N	112.4*	0.0	4918	-0.6	1.9	2.2	-10.6
CCCOc1ccc(N2C(=O)CC(N3CCN(c4nc5ccccc5s4)CC3)C2=O)cc1 (centres undefined)	5.9	-10.6	4860	0.1	2.7	0.9	/
O=C(Nc1nnc(SCc2ccccc2)s1)c1cccs1	16.9	-0.5	2670	-0.1	-3.7	-2.2	/
CCOC(=O)[C@]12CCCC=C1N(Cc1ccc(OC)cc1)C(=O)[C@@H]2CC(=O)NCCCOC	-5.6	/	/	/	/	/	/
CN(C)c1ccc(C=c2c3ccccc3n3c2cc(-c2ccccc2)[n+]3C)cc1	47.8*	-64.2	4637	9.0	/	-26.2	1.0
Cc1ccccc1CNC(=O)C1CCC(CNS(=O)(=O)c2cccc3cccnc23)CC1 (centres undefined)	7.0	/	/	/	/	/	/
CCOc1cccc(CNc2ccc(O)cc2)c1OCc1ccccc1Cl	44.0*	-9.1	3306	-0.6	0.7	-5.6	2.9
COC(=O)c1ccc(NC(=O)CNCc2ccncc2)cc1	32.4*	0.0	6626	3.9	0.9	2.3	-11.2
O=C(OC12CCCN(C1)/C(=C/c1ccncc1)C2)c1ccc(Cl)cc1 (centres undefined)	-0.7	/	/	/	/	/	/
Nc1cc([N+](=O)[O-])cc2oc(-c3ccccc3)cc12	32.3*	30.3	5324	19.9	3.5	6.8	-11.9
Cc1nnc(N/N=C/c2cc(C)n(-c3ccc(F)cc3)c2C)n1N	99.1*	-15.7	1951	-0.1	-4.6	-1.0	-8.9
COc1ccc2ccc3c(c2c1)N=C[C@]1(O3)N(C)c2ccccc2C1(C)C	46.5*	3.4	3546	0.3	0.5	-2.8	-2.6
CCN(CC)C(=O)[C@H]1C[C@H](CC(=O)NCc2cccc(C(F)(F)F)c2)C(=O)N2CCc3c([nH]c4ccc(Cl)cc34)[C@]12C	31.6*	-2.8	3102	-0.8	/	-5.7	-3.4
COc1ccc(-n2c(SCC(=O)NNC(=S)Nc3ccccc3)nc3ccccc3c2=O)cc1	7.2	/	/	/	/	/	/
SMILES	CCHF vOTU inh-1	BoNT-F LC inh	Autofluor counter	BoNT-A LC inh2	SARS 3CLpro inh	Anthrax LF prot	CCHF vOTU inh-2
Cc1ccc(NC2=NC(c3ccc(F)cc3)n3c(nc(C)cc3=O)N2)c(C)c1 (centres undefined)	-13.5	?	3712	-6.7	1.6	1.5	/
O=C1[C@@H](C2CC2)[C@@H]2c3ccccc3C=NN2[C@@H]2c3ccccc3C=NN12	7.7	/	/	/	/	/	/
CCCCN1C(=S)NC[C@@H]1c1ccccc1	33.3*	10.7	2791	0.4	3.9	-10.6	3.7
N#CCC[C@@H]1CC[C@]2(CCCN(C(=O)c3cccnc3)C2)O1	1.1	/	/	/	/	/	/
CCOc1ccc(CCN2C(=O)C(=O)N([C@@H](CC(C)C)CN3CCC[C@H]3CN3C(=O)C(=O)NC[C@@H]3Cc3ccc(O)cc3)C[C@@H]2Cc2ccccc2)cc1	30.5*	2.0	5305	0.6	/	-1.1	-9.1
COc1ccc(C(=O)COC(=O)[C@H](C)Nc2ccc(C(F)(F)F)cc2[N+](=O)[O-])cc1	19.0	-16.6	3860	-0.3	4.9	-3.7	/
CCn1nc(NS(=O)(=O)c2ccccc2[N+](=O)[O-])c2cc3cccc(C)c3nc21	32.4*	-8.4	7341	0.0	7.0	1.3	5.1
CC(C)Oc1ccc(S(=O)(=O)N2CCOCC2)cc1NC(=O)CN1C(=O)c2ccccc2C1=O	35.8*	-2.8	5606	-1.2	/	6.7	-20.1
CN=c1sc2c(n1C)C(=O)c1ccccc1C2=O	80.0*	-7.2	3446	0.1	/	2.5	79.3*
CN(C)c1ccc(C=c2c3cc([N+](=O)[O-])ccc3n3c2cc(-c2ccccc2)[n+]3C)cc1	39.6*	-142.8	1537	0.9	/	-129.9	11.3
N#CCCN(C(=O)COC(=O)CCNS(=O)(=O)c1ccccc1)c1ccccc1	58.5*	4.4	2844	0.6	/	-5.8	3.2
CC(C)=CCC1=C(OCC(=O)O)C(=O)c2ccccc2C1=O	110.4*	-8.9	4066	-0.6	2.5	-13.8	85.1*
COc1cc2c(cc1OC)CN(C(=O)CCOc1ccccc1)CC2	-5.2	10.6	3694	0.7	-0.5	-2.3	/
Cc1ccc(Cl)cc1N1CCN(C(=O)COc2ccc3c(c2)CCC3)CC1	30.4*	-0.6	2834	-0.5	1.8	-0.5	-12.2
O=C(COC(=O)c1ccc([N+](=O)[O-])s1)Nc1ncc(C(F)(F)F)cc1Cl	49.1*	0.1	2564	1.3	-1.7	2.6	64.0*
CCCCCCc1nc(C(N)=O)c2[nH]c(=O)n(-c3ccc(OC)cc3OC)c2n1	29.9*	6.5	4485	0.1	4.4	1.6	1.5
CCOC(=O)[C@]12CCCCC/C=C\1N(CCc1ccc(Cl)cc1)C(=O)[C@H]2CC(=O)NCCCCc1ccccc1	14.4	/	/	/	/	/	/
O=C(COC(=O)c1n[nH]c2ccccc12)NC(=O)NCc1ccco1	34.9*	-18.3	3736	-1.0	0.2	-5.2	-11.1
COC1=CC(=O)c2nc(Cl)ccc2C1=O	113.3*	-2.6	6398	0.5	/	-10.4	100.1*
O=C(c1ccc2c(=O)n(-c3ccccc3)c(=O)[nH]c2c1)N1CCN(c2ccc(F)cc2)CC1	0.3	1.2	5921	-0.2	1.2	-11.0	/
COC(=O)[C@]12C[C@H](CC(=O)NCc3ccc(C)o3)C(=O)N(Cc3cccc4ccccc34)C1=C[C@H](C(C)C)O[C@@H]2C1CC1	20.8	/	/	/	/	/	/
CCCCOc1ccc(C(=O)NC2CCCCN(CC)C2=O)cc1 (centres undefined)	-2.1	/	/	/	/	/	/
O=C(O)c1cccc(Cn2c(Cl)c(/C=N/NC(=O)c3cc4ccccc4cc3O)sc2=O)c1	30.2*	-5.2	4688	-0.9	3.1	6.3	23.4
